Laboratory results taken from paper PMC4336329 (PLoS ONE, 2015).
The campaign covered roughly 310,000 compounds. About 14,000 (4.5%) showed an effect of 50% or more. The effect is printed as a negative number. The full list was thinned out, with strong results kept by preference.

Molecular target: human ether-à-go-go-related gene (hERG) potassium channel (human, UniProt Q12809)
Assay: primary screen, population patch clamp on CHO cells stably expressing hERG; higher = less effect of the substance
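Note: peak tail current of the secondary pulse compared with the same well before compound.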

Chain of human ether-à-go-go-related gene (hERG) potassium channel (Q12809 whole entry, looked up): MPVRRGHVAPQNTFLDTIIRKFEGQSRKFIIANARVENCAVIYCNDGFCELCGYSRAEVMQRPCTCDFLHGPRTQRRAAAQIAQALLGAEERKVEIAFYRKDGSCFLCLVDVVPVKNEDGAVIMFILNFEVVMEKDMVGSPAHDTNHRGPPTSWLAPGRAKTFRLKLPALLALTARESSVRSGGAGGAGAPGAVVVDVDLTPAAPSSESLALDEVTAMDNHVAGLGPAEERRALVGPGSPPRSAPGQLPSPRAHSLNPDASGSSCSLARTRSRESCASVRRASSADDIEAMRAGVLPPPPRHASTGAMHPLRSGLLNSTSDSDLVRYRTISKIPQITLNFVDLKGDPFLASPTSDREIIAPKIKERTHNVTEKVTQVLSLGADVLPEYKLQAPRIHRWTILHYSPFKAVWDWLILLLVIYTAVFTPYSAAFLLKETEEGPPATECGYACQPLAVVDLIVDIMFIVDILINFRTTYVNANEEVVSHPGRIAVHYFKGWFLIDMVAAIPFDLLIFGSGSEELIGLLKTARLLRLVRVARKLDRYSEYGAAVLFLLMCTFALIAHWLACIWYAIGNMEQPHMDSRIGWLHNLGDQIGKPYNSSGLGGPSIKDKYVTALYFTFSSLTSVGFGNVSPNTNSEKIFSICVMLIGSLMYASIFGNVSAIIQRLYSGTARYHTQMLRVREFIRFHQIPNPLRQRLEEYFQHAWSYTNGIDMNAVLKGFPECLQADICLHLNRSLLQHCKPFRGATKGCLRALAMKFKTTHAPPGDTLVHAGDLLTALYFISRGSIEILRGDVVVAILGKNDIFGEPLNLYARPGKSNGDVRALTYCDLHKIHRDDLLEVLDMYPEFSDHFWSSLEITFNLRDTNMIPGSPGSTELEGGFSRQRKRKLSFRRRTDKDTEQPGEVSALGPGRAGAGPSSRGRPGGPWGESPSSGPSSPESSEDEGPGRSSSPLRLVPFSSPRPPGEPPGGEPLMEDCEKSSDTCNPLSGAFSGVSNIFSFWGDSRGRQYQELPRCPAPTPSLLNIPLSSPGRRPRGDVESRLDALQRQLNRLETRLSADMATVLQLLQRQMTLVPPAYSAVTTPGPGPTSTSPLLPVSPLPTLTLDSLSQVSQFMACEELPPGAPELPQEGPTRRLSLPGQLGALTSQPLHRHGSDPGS

Going from `CCN1CCN(CC(O)COc2ccc3c(C)cc(=O)oc3c2)CC1.Cl` (stereo not shown) to `CCCN1CCN(C(c2cc3cc(OCC)ccc3[nH]c2=O)c2nnnn2C2CCCCC2)CC1` (stereo not shown), the “hERG current change (%, negative = inhibition) at 10uM” value falls from -0.83% to -46.4%.

Compared with `O=C(CSCC(=O)N1CCOCC1)Nc1ccccc1`, `Cc1cccc(/C=C2\Sc3ccc(C(=O)N4CCOCC4)cc3N(C)C2=O)c1` is lower in “hERG current change (%, negative = inhibition) at 10uM” value: -0.115% for the first, -40.7% for the second.

Going from `O=C(NC1CCS(=O)(=O)C1)c1ccc2c(c1)OCO2` (stereo not shown) to `O=C(NCc1ccc2c(c1)OCO2)c1ccncc1`, the “hERG current change (%, negative = inhibition) at 10uM” value falls from 13% to -12.6%.

Going from `Cc1nc2ccc(NC(=O)c3ccc(Cl)c(S(=O)(=O)N(C)c4ccccc4)c3)cc2s1` to `Cc1ccc(S(=O)(=O)N(Cc2ccc(Cl)cc2)c2ccccc2C(=O)O)cc1`, the “hERG current change (%, negative = inhibition) at 10uM” value rises from 10.3% to 12.3%.

Going from `Cc1cccc(C)c1NC(=O)C(NC=O)c1ccc(Cl)cc1` (stereo not shown) to `Cc1cccc(C)c1NC(=O)C(NC=O)c1ccc(N(C)C)cc1` (stereo not shown), the “hERG current change (%, negative = inhibition) at 10uM” value falls from 0.758% to -11.1%.

Compared with `Cc1cccc(C)c1NC(=O)C(NC=O)c1ccccc1` (stereo not shown), `Cc1cc(C)n(CC(O)COc2ccccc2C(=O)Nc2ccccc2)n1` (stereo not shown) is higher in “hERG current change (%, negative = inhibition) at 10uM” value: -64.1% for the first, -26.1% for the second.

Compared with `COc1cc2c(=O)n(Cc3ccco3)c(=O)n(CC(=O)c3ccc(Br)cc3)c2cc1OC`, `COc1ccc(CCNC(=O)Cn2cnc3c(cnn3-c3ccccc3Cl)c2=O)cc1OC` is higher in “hERG current change (%, negative = inhibition) at 10uM” value: -3.02% for the first, -1.24% for the second.

First: O=C(NCC(c1ccco1)N1CCc2ccccc21)c1ccccc1F (stereo not shown)
Second: O=C(NCC(c1ccco1)N1CCc2ccccc21)c1ccccc1Br (stereo not shown)
The “hERG current change (%, negative = inhibition) at 10uM” value of the first is higher: -19.8% for the first, -29.3% for the second.

Compared with `COc1ccc(CCC(=O)NCC(c2ccco2)N2CCc3ccccc32)cc1` (stereo not shown), `O=C(CCc1ccccc1)NCC(c1ccco1)N1CCc2ccccc21` (stereo not shown) is lower in “hERG current change (%, negative = inhibition) at 10uM” value: -44.2% for the first, -56.2% for the second.

First: O=C(NCC(c1ccco1)N1CCc2ccccc21)c1c(F)cccc1F (stereo not shown)
Second: Cc1ccccc1C(=O)NCC(c1ccco1)N1CCc2ccccc21 (stereo not shown)
The “hERG current change (%, negative = inhibition) at 10uM” value of the first is higher: -7.53% for the first, -55.7% for the second.

First: O=C(NCC(c1ccco1)N1CCc2ccccc21)c1ccccc1 (stereo not shown)
Second: O=C(NCC(c1ccco1)N1CCc2ccccc21)c1ccccc1Cl (stereo not shown)
The “hERG current change (%, negative = inhibition) at 10uM” value of the first is higher: -3.78% for the first, -60.2% for the second.

Going from `Cc1ccc(C(=O)NCC(c2ccco2)N2CCc3ccccc32)cc1` (stereo not shown) to `Cc1cccc(C(=O)NCC(c2ccco2)N2CCc3ccccc32)c1` (stereo not shown), the “hERG current change (%, negative = inhibition) at 10uM” value falls from -13% to -25.6%.

Going from `COc1ccccc1C(=O)NCC(c1ccco1)N1CCc2ccccc21` (stereo not shown) to `Cc1ccc(C(=O)NCC(c2ccco2)N2CCc3ccccc32)cc1C` (stereo not shown), the “hERG current change (%, negative = inhibition) at 10uM” value falls from -6.41% to -60.1%.

Compared with `O=C(C[n+]1ccc(/C=N/O)cc1)N(Cc1ccccc1)Cc1ccccc1.[Cl-]`, `CCOc1ccccc1C(=O)Nc1ccc(NC(=O)c2ccccc2)cc1` is higher in “hERG current change (%, negative = inhibition) at 10uM” value: 0.798% for the first, 12.7% for the second.

First: CC(=C/C(=O)O)/C(=C/c1ccccc1)C(=O)O
Second: Cc1occc1C(=O)n1nnc2ccccc21
The “hERG current change (%, negative = inhibition) at 10uM” value of the first is higher: 15.6% for the first, -7.48% for the second.

First: Cc1cc(S(=O)(=O)NCCN2CCOCC2)ccc1Cl
Second: Cc1nn2c(NCCN3CCOCC3)c3c(nc2c1-c1ccccc1)CCCC3
The “hERG current change (%, negative = inhibition) at 10uM” value of the first is higher: 21.3% for the first, -76.5% for the second.

First: Cc1sc2ncn(CC(=O)NCCCN3CC(C)CC(C)C3)c(=O)c2c1S(=O)(=O)N1CC(C)CC(C)C1 (stereo not shown)
Second: CCOc1ccc(-n2c(=O)c3c4c(sc3n(CC(=O)NCCCOC)c2=O)CCCCC4)cc1
The “hERG current change (%, negative = inhibition) at 10uM” value of the first is lower: -32.1% for the first, -1.22% for the second.

First: O=C(NCC(c1cccnc1)N1CCOCC1)C1CCCCC1 (stereo not shown)
Second: Cn1c2ccccc2c2c(C(=O)NCC3CCCO3)cn(C3CCCC3)c(=O)c21 (stereo not shown)
The “hERG current change (%, negative = inhibition) at 10uM” value of the first is higher: 5% for the first, -0.664% for the second.

Going from `Cc1ccnc(NC(=O)CNC(=O)c2ccc3ccccc3c2)c1` to `Cc1ccc(-c2csc(NC(=O)C3=NN(c4ccccc4)C(=O)CC3)n2)cc1`, the “hERG current change (%, negative = inhibition) at 10uM” value rises from -12.5% to 3.35%.

First: CCOC(=O)c1c(-c2ccccc2)c2cc(OC)ccc2n1CCCN(C)C.Cl
Second: COc1ccc2c(c1)c(C(=O)OCCN(C)C)c(C)n2C.Cl
The “hERG current change (%, negative = inhibition) at 10uM” value of the first is lower: -72.4% for the first, -1.4% for the second.

Going from `CCCCn1c(C)c(C(=O)O)c2cc(OC)ccc21` to `CCN(CC)C(=O)c1ccc2c(=O)n(CCOC)c(=S)[nH]c2c1`, the “hERG current change (%, negative = inhibition) at 10uM” value falls from 1.59% to -7.02%.

First: Cn1cc(S(=O)(=O)N2CCCC2)cc1C(=O)NCc1ccc(Cl)cc1
Second: Cc1ccc(NCC(=O)Nc2cccc(F)c2)cc1S(=O)(=O)N1CCCCCC1
The “hERG current change (%, negative = inhibition) at 10uM” value of the first is higher: 2.02% for the first, -22.6% for the second.

First: COc1ccc2nc(NC(C)=O)sc2c1
Second: COc1cc(-c2csc(C)n2)ccc1O
The “hERG current change (%, negative = inhibition) at 10uM” value of the first is lower: -4.83% for the first, 8.67% for the second.

Going from `Cc1ccc(OCC(=O)N/N=C/C=C/c2ccco2)cc1` to `COc1ccc(/C=C2\Sc3ccc(C(=O)N4CCOCC4)cc3N(C)C2=O)cc1`, the “hERG current change (%, negative = inhibition) at 10uM” value rises from -45.9% to -15.3%.

First: CC(Oc1ccc(Cl)cc1)c1ccnn1S(=O)(=O)c1ccccc1 (stereo not shown)
Second: CN=C(Nc1cccnc1)c1ccccc1
The “hERG current change (%, negative = inhibition) at 10uM” value of the first is lower: 5.02% for the first, 15.6% for the second.

Going from `Cc1nn2c(NCc3ccccn3)c3c(nc2c1-c1ccccc1)CCC3` to `Cc1nn2c(NCc3cccnc3)c3c(nc2c1-c1ccccc1)CCC3`, the “hERG current change (%, negative = inhibition) at 10uM” value rises from -51% to -34.2%.

Going from `Cc1nn2c(NCC(C)C)c3c(nc2c1-c1ccccc1)CCC3` to `Cc1nn2c(NCCN(C)C)c3c(nc2c1-c1ccccc1)CCC3`, the “hERG current change (%, negative = inhibition) at 10uM” value falls from 4.8% to -26.7%.

Going from `Cc1nn2c(NCCCN(C)C)c3c(nc2c1-c1ccccc1)CCC3` to `Cc1nn2c(NCCCN(C)C)c3c(nc2c1-c1ccccc1)CCCC3`, the “hERG current change (%, negative = inhibition) at 10uM” value rises from -59.4% to -32.2%.

Going from `Cc1nn2c(NCCOCCO)c3c(nc2c1-c1ccccc1)CCC3` to `Cc1nn2c(NCCOCCO)c3c(nc2c1-c1ccccc1)CCCC3`, the “hERG current change (%, negative = inhibition) at 10uM” value falls from -50.2% to -74.2%.

First: COCCNc1c2c(nc3c(-c4ccccc4)c(C)nn13)CCCC2
Second: COCCNc1c2c(nc3c(-c4ccccc4)c(C)nn13)CCC2
The “hERG current change (%, negative = inhibition) at 10uM” value of the first is lower: -1.34% for the first, 2.2% for the second.

Going from `CCCCNc1c2c(nc3c(-c4ccccc4)c(C)nn13)CCC2` to `Cc1nn2c(NCCN(C)C)c3c(nc2c1-c1ccccc1)CCCC3`, the “hERG current change (%, negative = inhibition) at 10uM” value falls from -3.59% to -41.4%.

Going from `Cc1nn2c(Nc3ccccc3)c3c(nc2c1-c1ccccc1)CCC3` to `Cc1nn2c(N3CCOCC3)c3c(nc2c1-c1ccccc1)CCCC3`, the “hERG current change (%, negative = inhibition) at 10uM” value falls from 14.1% to -14.8%.

First: Cc1ccc(C(C(=O)NC2CCCCC2)N(C(=O)c2csnn2)C2CC2)cc1 (stereo not shown)
Second: Cc1cccc(/C=C2\Sc3ccc(C(=O)N4CCCCC4)cc3N(C)C2=O)c1
The “hERG current change (%, negative = inhibition) at 10uM” value of the first is lower: -9.75% for the first, 12.1% for the second.

Compared with `COc1ccc(C(CC(=O)N2CCOCC2)c2c(OC)cc(OC)c3ccc(=O)oc23)cc1` (stereo not shown), `CCOc1ccc(/C=C2/Sc3ccc(C(=O)N4CCOCC4)cc3N(C)C2=O)cc1OC` is lower in “hERG current change (%, negative = inhibition) at 10uM” value: -3.96% for the first, -18.5% for the second.

First: CNC.Cc1cccn2c(NCC3CCCO3)c(C(C)C)nc12.Cl (stereo not shown)
Second: Fc1cccc(-c2cc3nc4c(c(NCc5ccco5)n3n2)CCCC4)c1
The “hERG current change (%, negative = inhibition) at 10uM” value of the first is higher: -12.7% for the first, -33.2% for the second.

Going from `Cc1c(C(C)O)nnn1-c1nonc1N` (stereo not shown) to `COc1ccc(C(C(=O)NC(C)(C)C)N(Cc2cccnc2)C(=O)CCC(=O)Nc2cc(C)on2)cc1` (stereo not shown), the “hERG current change (%, negative = inhibition) at 10uM” value rises from -2.42% to 10.9%.

Compared with `CN(C)CCCNc1c2c(nc3cc(-c4cccc(F)c4)nn13)CCC2`, `CN(C)CCCNc1cc(-c2ccccc2)nc2cc(-c3cccc(F)c3)nn12` is higher in “hERG current change (%, negative = inhibition) at 10uM” value: -69.1% for the first, -15.9% for the second.

First: CCn1cc(Br)c(C(=O)Nc2ccc(Cl)cc2Cl)n1
Second: CN1C(=O)/C(=C/c2cccc(Cl)c2)Sc2ccc(C(=O)N3CCCC3)cc21
The “hERG current change (%, negative = inhibition) at 10uM” value of the first is higher: 7.24% for the first, -49.7% for the second.

First: COc1ccccc1NS(=O)(=O)c1cc2c(cc1C)NC(=O)CO2
Second: CN(C)C=O.COc1ccccc1NC(=O)C1=C(C)NC(=O)NC1c1ccccc1[N+](=O)[O-] (stereo not shown)
The “hERG current change (%, negative = inhibition) at 10uM” value of the first is lower: -7.43% for the first, 7.42% for the second.

First: CN1CCN(C(=O)c2ccc3c(c2)N(C)C(=O)/C(=C/c2cccc(Cl)c2)S3)CC1
Second: CN1C(=O)/C(=C/c2cccc(Cl)c2)Sc2ccc(C(=O)N3CCOCC3)cc21
The “hERG current change (%, negative = inhibition) at 10uM” value of the first is lower: -55.1% for the first, -50.3% for the second.

Compared with `CCOC(=O)N1CCN(C(=O)c2ccc3c(c2)N(C)C(=O)/C(=C\c2ccc(OCC)c(OC)c2)S3)CC1`, `CCOc1ccc(/C=C2/Sc3ccc(C(=O)N4CCN(C(=O)c5ccco5)CC4)cc3N(C)C2=O)cc1OC` is lower in “hERG current change (%, negative = inhibition) at 10uM” value: -32.5% for the first, -53.9% for the second.

Going from `COc1cccc(N2CCN(C(=O)C3CCCN(S(=O)(=O)c4cnc[nH]4)C3)CC2)c1` (stereo not shown) to `COC(=O)c1ccccc1NC(=O)N1CSC[C@H]1C(=O)OC`, the “hERG current change (%, negative = inhibition) at 10uM” value falls from 17.4% to 15.8%.

Compared with `CCCCN(CCCC)CC(O)COc1ccccc1Br.Cl` (stereo not shown), `CCCCN(CCCC)CC(O)COc1ccccc1C(=O)Nc1ccccc1` (stereo not shown) is lower in “hERG current change (%, negative = inhibition) at 10uM” value: -40.6% for the first, -98.7% for the second.

Compared with `CC1(C)NC(=O)N(CC(O)COc2ccccc2C(=O)Nc2ccccc2)C1=O` (stereo not shown), `CCCN(CCC)CC(O)COc1ccccc1C(=O)Nc1ccccc1.Cl` (stereo not shown) is lower in “hERG current change (%, negative = inhibition) at 10uM” value: -6.2% for the first, -68.2% for the second.
